Data taken from PubChem BioAssay.
Activity calls are given as the source filed them. Unless noted, how the calls were made is not given here.

Tests used:
[1] = system: Wnt5a (protein binding on small-molecule microarray); experiment: Wnt5a binders on small-molecule microarray, primary screen, biophysical, 635/667 nm fluorescence (AID 1142); conditions: 635 nm fluorescence, higher = more signal;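 further: fluorescence read at 667 nm with signal to noise per printed feature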
[2] = cell viability in Huh7 cells, primary screen, cytotoxicity control for HCV replication inhibitor project, CellTiter-Glo luminescence, basal, 48 h (AID 1143); conditions: Huh7 HCV replicon, higher = more signal, called active from +8 up or from −8 down;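 further: Huh7 hepatoma cells carrying a hepatitis C replication reporter with no stimulus; test concentration not given here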
[3] = P. aeruginosa biofilm formation inhibitors, primary screen, PAO1 strain, BacTiter-Glo luminescence, LB-PBS (AID 1144); conditions: 12 h, higher = more signal
[4] = CREB reporter modulators without forskolin, primary screen, cell-based, PC12, CRE-LacZ reporter, unstimulated (AID 1145); conditions: no forskolin, luminescence, 4.5 h, higher = more signal, called active from +8 up or from −8 down
[5] = CREB reporter modulators under forskolin, primary screen, cell-based, PC12, CRE-LacZ reporter, forskolin-stimulated (AID 1146); conditions: luminescence, 4.5 h, higher = more signal, called active from +8 up or from −8 down;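 further: PC12 cells with 6xCRE LacZ reporter stimulated by forskolin 10 µM; beta-galactosidase reporter signal reflecting CREB driven transcription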
[6] = biological target: Streptavidin (Streptomyces avidinii) (UniProt P22629); experiment: streptavidin binders on small-molecule microarray, primary screen, artefact control for SMM compound annotation, biophysical, 635/667 nm fluorescence (AID 1147); conditions: streptavidin binding, higher = more signal;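 further: signal reflects streptavidin binding to arrayed compounds as a control protein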
Chain of Streptavidin (Streptomyces avidinii) (P22629 whole entry, looked up): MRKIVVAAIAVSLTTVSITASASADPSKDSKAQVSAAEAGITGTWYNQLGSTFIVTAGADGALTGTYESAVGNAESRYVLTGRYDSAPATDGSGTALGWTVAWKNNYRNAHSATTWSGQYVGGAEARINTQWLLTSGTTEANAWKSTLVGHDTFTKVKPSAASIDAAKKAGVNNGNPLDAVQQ

[7] = small-molecule binders of probe aInhba, primary screen, biochemical, small-molecule microarray, 635/667 nm fluorescence (AID 1148); conditions: higher = more signal;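 further: score merges 667nm spot fluorescence with signal-to-noise for antibody binding to printed compounds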
Torsin-1A (Homo sapiens) [8] = biological target: Torsin-1A (Homo sapiens) (UniProt O14656); experiment: torsin A binders from cell lysate, primary screen, small-molecule microarray, wild-type, 635/667 nm (AID 1149); conditions: COS7 hTOR1A-WT lysate, 635 nm fluorescence, higher = more signal
Chain of Torsin-1A (Homo sapiens) (O14656 whole entry, looked up): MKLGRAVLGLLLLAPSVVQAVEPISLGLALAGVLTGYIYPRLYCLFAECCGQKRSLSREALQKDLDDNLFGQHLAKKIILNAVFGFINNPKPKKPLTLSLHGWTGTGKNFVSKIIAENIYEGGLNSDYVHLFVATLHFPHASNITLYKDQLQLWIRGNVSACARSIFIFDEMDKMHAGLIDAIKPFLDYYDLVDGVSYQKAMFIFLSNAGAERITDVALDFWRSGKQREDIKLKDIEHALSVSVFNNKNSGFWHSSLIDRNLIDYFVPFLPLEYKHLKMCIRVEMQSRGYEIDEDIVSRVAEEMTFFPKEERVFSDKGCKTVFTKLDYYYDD

Torsin-1A (Homo sapiens) [9] = biological target: Torsin-1A (Homo sapiens) (UniProt O14656); experiment: small-molecule binders of mutant TOR1A in lysate, primary screen, cell lysate, small-molecule microarray, COS7 lysate, 635/667 nm fluorescence (AID 1150); conditions: COS7 hTOR1A mutant lysate, 635 nm fluorescence, higher = more signal;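 further: score pools 667 nm emission and signal to noise measuring lysate protein binding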
[10] = system: Sonic hedgehog protein (Shh); experiment: small-molecule binders of Shh protein, primary screen, biochemical, small-molecule microarray, 635/667 nm fluorescence (AID 1151); conditions: small-molecule microarray binding, 635 nm fluorescence; higher = more signal;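 further: Shh protein binding to compounds spotted on small-molecule microarray slides; score combines spot fluorescence intensity with signal-to-noise across triplicate slides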
[11] = E. coli DRC41 culture turbidity changes, primary screen, E. coli filamentation inducer project, strain DRC41, OD650, 48 h (AID 1152);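 further: E. coli MC1000 strain DRC41 lacking acrAB efflux pump and sulA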; conditions: E. coli DRC41 (acrAB sulA), higher = more signal, called active from +8 up or from −8 down
[12] = small-molecule binders of probe aLefty1, primary screen, biochemical, small-molecule microarray, 635/667 nm fluorescence (AID 1153); conditions: higher = more signal;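 further: score merges spot fluorescence with signal-to-noise ratio from the scanned slide images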
[13] = PSAC antagonists in infected red cells, primary screen, cell-based, P. falciparum Indochina, OD700, 1 h (AID 1154); conditions: P. falciparum Indochina infected RBC osmotic lysis, higher = more signal, called active from +8 up or from −8 down
[14] = PSAC antagonists in infected red cells, primary screen, cell-based, P. falciparum Indochina, OD700, 2 h (AID 1155);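 further: lysis reports solute entry through the parasite surface anion channel PSAC; channel blockers reduce lysis of infected cells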; conditions: P. falciparum Indochina infected erythrocytes, osmotic lysis OD700; higher = more signal, called active from +8 up or from −8 down
[15] = osmotic lysis modulators in infected erythrocytes, primary screen, PSAC antagonist project, cell-based, P. falciparum Indochina, OD700, 3 h (AID 1156); conditions: higher = more signal, called active from +8 up or from −8 down
[16] = PSAC antagonists in infected red cells, primary screen, cell-based, P. falciparum Indochina, OD700, 18 h (AID 1157); conditions: P. falciparum Indochina infected erythrocytes, osmotic lysis OD700, 18 h; higher = more signal, called active from +8 up or from −8 down
[17] = modulators of S6 phosphorylation in cells, primary screen, cell-based, A549, cytoblot, luminescence, serum-stimulated (AID 1158); conditions: A549 phospho-S6 cytoblot, 5 h, higher = more signal;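 further: serum-stimulated A549 lung adenocarcinoma cells; signal is phosphorylated S6 detected by cytoblot immunostaining with HRP secondary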
[18] = biological target: NADPH oxidase 2 (Homo sapiens) (UniProt P04839); experiment: NOX2-dependent H2O2 signal modulators, primary screen, NOX inhibitor project, cell-based, HEK293-NOX2, PMA-stimulated, Amplex Red fluorescence (AID 1159); conditions: 45 min, higher = more signal, called active from +8 up or from −8 down; further: test concentration not given here
Chain of NADPH oxidase 2 (Homo sapiens) (P04839 whole entry, looked up): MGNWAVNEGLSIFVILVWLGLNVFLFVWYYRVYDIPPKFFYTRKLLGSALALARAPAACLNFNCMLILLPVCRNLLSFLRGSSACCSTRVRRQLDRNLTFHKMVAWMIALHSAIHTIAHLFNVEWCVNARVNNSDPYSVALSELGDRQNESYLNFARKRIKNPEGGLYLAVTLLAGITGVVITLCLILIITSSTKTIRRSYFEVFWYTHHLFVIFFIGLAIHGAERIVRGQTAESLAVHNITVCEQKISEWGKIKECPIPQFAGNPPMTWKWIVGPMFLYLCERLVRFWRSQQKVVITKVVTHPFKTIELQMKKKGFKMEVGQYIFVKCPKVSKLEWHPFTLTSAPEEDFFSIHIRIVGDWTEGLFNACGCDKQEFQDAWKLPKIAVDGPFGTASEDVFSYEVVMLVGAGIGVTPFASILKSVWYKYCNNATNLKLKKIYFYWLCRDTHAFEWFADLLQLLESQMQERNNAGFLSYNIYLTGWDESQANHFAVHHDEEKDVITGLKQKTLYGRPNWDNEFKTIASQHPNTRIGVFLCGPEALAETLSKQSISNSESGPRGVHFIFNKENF

[19] = biological target: NADPH oxidase 4 (Homo sapiens) (UniProt Q9NPH5); experiment: NOX4-dependent H2O2 signal modulators, primary screen, NOX inhibitor project, cell-based, HEK293-NOX4, tetracycline-induced, Amplex Red fluorescence (AID 1160); conditions: 45 min, higher = more signal, called active from +8 up or from −8 down
Chain of NADPH oxidase 4 (Homo sapiens) (Q9NPH5 whole entry, looked up): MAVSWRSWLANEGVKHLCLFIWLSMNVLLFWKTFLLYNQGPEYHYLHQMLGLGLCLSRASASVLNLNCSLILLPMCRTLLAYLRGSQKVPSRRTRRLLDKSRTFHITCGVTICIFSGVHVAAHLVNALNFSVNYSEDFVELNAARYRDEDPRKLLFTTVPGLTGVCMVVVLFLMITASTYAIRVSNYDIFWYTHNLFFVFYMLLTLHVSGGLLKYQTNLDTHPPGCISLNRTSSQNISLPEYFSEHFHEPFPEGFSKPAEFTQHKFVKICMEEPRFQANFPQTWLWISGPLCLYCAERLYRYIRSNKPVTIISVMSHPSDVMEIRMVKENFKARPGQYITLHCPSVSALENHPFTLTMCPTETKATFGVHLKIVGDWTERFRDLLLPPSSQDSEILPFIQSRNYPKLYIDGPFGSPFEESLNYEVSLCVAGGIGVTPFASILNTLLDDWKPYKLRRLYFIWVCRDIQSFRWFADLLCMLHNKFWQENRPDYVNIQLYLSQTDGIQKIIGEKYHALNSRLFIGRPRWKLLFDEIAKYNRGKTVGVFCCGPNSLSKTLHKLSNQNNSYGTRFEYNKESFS

[20] = biological target: NADPH oxidase 5 (Homo sapiens) (UniProt Q96PH1); experiment: NOX5-dependent H2O2 signal modulators, primary screen, NOX inhibitor project, cell-based, HEK293-NOX5, Amplex Red fluorescence (AID 1161); conditions: HEK293-NOX5, ionomycin, 45 min, higher = more signal
Chain of NADPH oxidase 5 (Homo sapiens) (Q96PH1 whole entry, looked up): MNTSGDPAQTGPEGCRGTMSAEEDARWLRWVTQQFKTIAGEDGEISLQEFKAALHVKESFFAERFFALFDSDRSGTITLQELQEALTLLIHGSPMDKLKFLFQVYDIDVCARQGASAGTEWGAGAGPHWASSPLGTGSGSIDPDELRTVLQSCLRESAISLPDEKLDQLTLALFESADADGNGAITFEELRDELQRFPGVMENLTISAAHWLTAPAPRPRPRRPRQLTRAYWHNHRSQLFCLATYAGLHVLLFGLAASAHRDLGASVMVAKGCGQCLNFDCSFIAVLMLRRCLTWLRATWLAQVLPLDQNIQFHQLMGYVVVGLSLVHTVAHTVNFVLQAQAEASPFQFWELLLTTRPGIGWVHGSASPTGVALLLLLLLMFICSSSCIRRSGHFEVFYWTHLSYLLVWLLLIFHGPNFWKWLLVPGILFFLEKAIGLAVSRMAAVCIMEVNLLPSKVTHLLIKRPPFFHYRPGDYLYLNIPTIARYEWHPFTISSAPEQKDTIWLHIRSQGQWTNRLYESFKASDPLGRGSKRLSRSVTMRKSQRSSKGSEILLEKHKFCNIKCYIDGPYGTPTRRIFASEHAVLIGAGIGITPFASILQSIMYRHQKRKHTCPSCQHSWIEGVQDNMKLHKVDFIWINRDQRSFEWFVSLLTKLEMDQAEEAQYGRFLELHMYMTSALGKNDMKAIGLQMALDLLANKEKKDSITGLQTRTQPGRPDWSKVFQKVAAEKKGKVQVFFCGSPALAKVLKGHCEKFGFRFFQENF

Compound	composite z-score [1]	z-score [2]	z-score [3]	z-score [4]	z-score [5]	composite z-score [6]	composite z-score [7]	composite z-score (Torsin-1A (Homo sapiens) [8])	composite z-score (Torsin-1A (Homo sapiens) [9])	composite z-score [10]	z-score [11]	composite z-score [12]	z-score [13]	z-score [14]	z-score [15]	z-score [16]	z-score [17]	z-score [18]	z-score [19]	z-score [20]
Cc1ccc2[nH]c3nc(CCCn4ccnc4-c4ccccc4)nnc3c2c1	0.181	-0.317 (inactive)	0.892 (inactive)	-0.435 (inactive)	-0.815 (inactive)	0.857	0.157	0.443	0.807	1.18	0.369 (inactive)	0.0072	8.16 (active)	0.751 (inactive)	0.632 (inactive)	0.322 (inactive)	-0.903	-0.137 (inactive)	-0.375 (inactive)	-1.14
Cc1cc2c(nc1C)CCCCN2CC(O)CN1CCCc2nc(-c3ccc(Br)cc3)ccc21 (stereo not given)	0.0684	0.304 (inactive)	-0.708 (inactive)	0.744 (inactive)	0.597 (inactive)	0.639	0.0541	0.0636	0.154	1.1	0.453 (inactive)	0.345	4.88 (inactive)	0.0477 (inactive)	0.0577 (inactive)	0.148 (inactive)	0.75	1.88 (inactive)	0.175 (inactive)	0.616
CC(C)=CCCC(C)=CCON=C1[C@H]2CCn3c(=O)n(-c4ccccc4)c(=O)n3[C@H]2[C@H](O)[C@@H]2O[C@H]12	0.0694	-1.7 (inactive)	-0.044 (inactive)	-0.473 (inactive)	-0.271 (inactive)	1.07	0.0319	1.02	0.413	1.38	-0.484 (inactive)	0.688	4.93 (inactive)	0.635 (inactive)	2.07 (inactive)	0.695 (inactive)	0.897	0.856 (inactive)	0.577 (inactive)	-0.799
CCOC(=O)NN=C1C[C@@H](O)[C@@H](O)[C@@H]2[C@@H]3C(=O)N(C[C@@H]4CCCO4)C(=O)[C@@H]3CC[C@H]12	0.0534	0.587 (inactive)	-0.973 (inactive)	-0.926 (inactive)	-0.0875 (inactive)	-0.319	-0.004	0.715	0.577	0.225	0.138 (inactive)	-0.147	-0.133 (inactive)	-0.121 (inactive)	-0.497 (inactive)	-0.235 (inactive)	0.0411	0.192 (inactive)	0.433 (inactive)	-0.468
CC(CCC(=O)OC[C@H]1O[C@H](C#Cc2ccccc2)C=C[C@@H]1Oc1ccc(C)cc1)=NOC[C@@H](C)[C@H](OCc1ccccc1)C(C)C	-0.174	-0.276 (inactive)	-0.193 (inactive)	-0.399 (inactive)	0.778 (inactive)	-0.783	-0.128	-0.705	-0.28	0.0623	-0.321 (inactive)	-0.378	0.551 (inactive)	0.498 (inactive)	0.901 (inactive)	0.392 (inactive)	-0.0916	1.21 (inactive)	1.16 (inactive)	0.919
C#CCCCON=C1C[C@@H](O)[C@@H](O)[C@@H]2[C@@H]3C(=O)N(C[C@@H]4CCCO4)C(=O)[C@@H]3CC[C@H]12	-0.0106	0.119 (inactive)	0.428 (inactive)	-0.564 (inactive)	0.593 (inactive)	0.66	-0.128	0.372	0.406	0.554	-0.25 (inactive)	-0.293	0.515 (inactive)	0.189 (inactive)	-0.0365 (inactive)	0.0603 (inactive)	0.591	-0.635 (inactive)	-1.68 (inactive)	-1
COC(=O)[C@H](Cc1ccccc1)NC(=O)[C@@H](C)CO	0.276	-2.36 (inactive)	-1.61 (inactive)	-0.0684 (inactive)	0.563 (inactive)	0.311	0.284	0.0847	0.0866	0.643	-0.388 (inactive)	0.174	0.0772 (inactive)	-0.824 (inactive)	0.811 (inactive)	-1.87 (inactive)	1.92	0.966 (inactive)	0.185 (inactive)	-2.94
COC(=O)[C@H](C)NC(=O)CCC1CC(OC(=O)NCc2cccc3ccccc23)CC2(CCCC(COC(=O)NCCc3ccccc3OC)O2)O1 (stereo not given in full)	0.259	-0.701 (inactive)	0.326 (inactive)	0.556 (inactive)	0.684 (inactive)	0.759	-0.0361	0.475	0.406	0.963	-0.731 (inactive)	-0.193	7.29 (inactive)	1.37 (inactive)	-0.148 (inactive)	0.494 (inactive)	-0.353	-0.49 (inactive)	0.357 (inactive)	0.512
CO[C@@H]1COC(=O)[C@H](CCSC)NC(=O)CC=C[C@@H](C)COC(=O)[C@@H]2CCCN2C(=O)CC=C[C@H]1C	0.186	-0.501 (inactive)	0.277 (inactive)	0.0652 (inactive)	-1.38 (inactive)	-0.234	-0.024	1.24	0.785	0.876	-0.785 (inactive)	0.224	0.911 (inactive)	0.727 (inactive)	0.537 (inactive)	0.354 (inactive)	-0.235	-2.15 (inactive)	-0.045 (inactive)	0.887
COc1ccc(COC(=O)NN=C2C[C@@H](O)[C@@H](O)[C@@H]3[C@@H]4C(=O)N([C@@H](C)c5ccccc5)C(=O)[C@@H]4CC[C@@H]23)cc1	0.251	1 (inactive)	-0.253 (inactive)	-0.113 (inactive)	0.0521 (inactive)	0.409	0.0111	0.699	0.388	-0.0113	0.774 (inactive)	-0.102	0.823 (inactive)	-0.119 (inactive)	-0.667 (inactive)	-0.0631 (inactive)	-0.339	-0.247 (inactive)	1.01 (inactive)	-0.0473
CCN1C(=O)[C@H]2[C@H]3[C@H](O)[C@H](O)CC(=NNC(=O)OCc4ccccc4)[C@H]3CC[C@H]2C1=O	0.038	-0.0436 (inactive)	0.877 (inactive)	-0.119 (inactive)	-0.497 (inactive)	0.214	-0.0719	-0.211	0.223	-0.486	-1.89 (inactive)	0.0931	1.26 (inactive)	0.322 (inactive)	0.364 (inactive)	0.0338 (inactive)	-0.18	0.92 (inactive)	0.424 (inactive)	0.0659
CO[C@H]1COC(=O)[C@H](C)COC(=O)[C@H](C)NC(=O)CC=C[C@H]1C	0.108	-1.34 (inactive)	0.598 (inactive)	0.611 (inactive)	-0.506 (inactive)	-0.237	-0.0762	1.26	1.18	1.88	0.25 (inactive)	-0.101	0.212 (inactive)	0.0618 (inactive)	-0.0422 (inactive)	-0.186 (inactive)	0.0807	1.67 (inactive)	0.299 (inactive)	-0.42
COC(=O)[C@H](C)NC(=O)CCC1CC(OC(=O)NCc2cccc3ccccc23)CC2(CCCC(COC(=O)NCc3cccc(C(F)(F)F)c3)O2)O1 (stereo not given in full)	0.166	-1.33 (inactive)	-1.07 (inactive)	-0.0755 (inactive)	-0.213 (inactive)	0.925	0.444	0.241	0.225	1.04	-0.356 (inactive)	0.0794	1.35 (inactive)	-0.871 (inactive)	0.339 (inactive)	-1.23 (inactive)	1.1	0.352 (inactive)	-0.179 (inactive)	0.0278
O=C1C2=CC[C@H]3C(=O)N(c4ccc(F)cc4F)C(=O)[C@H]3[C@H]2[C@H](O)[C@@H]2O[C@H]12	0.28	0.612 (inactive)	-0.845 (inactive)	-0.202 (inactive)	0.305 (inactive)	0.447	-0.0221	0.528	0.308	0.389	-0.138 (inactive)	0.558	-0.487 (inactive)	-0.122 (inactive)	-0.708 (inactive)	-0.0627 (inactive)	0.311	0.0832 (inactive)	0.0553 (inactive)	-0.191
COC(=O)CC=C[C@@H](C)[C@@H](C=NOC(C)CN1CCCCc2nc(C)c(C)cc21)OC (stereo not given in full)	0.263	-0.211 (inactive)	0.763 (inactive)	1.41 (inactive)	0.802 (inactive)	0.405	-0.239	3.19	2.65	1.79	-0.0952 (inactive)	-0.0501	1.78 (inactive)	0.322 (inactive)	-0.29 (inactive)	0.441 (inactive)	-0.637	-2.01 (inactive)	-0.392 (inactive)	-1.52
CCOC(=O)[C@H](Cc1ccccc1)NC(=O)CCC1CC(OC(=O)NCc2cccc3ccccc23)CC2(CCCC(COC(=O)NCCc3ccc(Cl)cc3)O2)O1 (stereo not given in full)	0.0449	-2.69 (inactive)	-1.39 (inactive)	0.563 (inactive)	0.0305 (inactive)	0.998	-0.223	-0.162	0.244	0.932	-1.37 (inactive)	0.539	7.28 (inactive)	0.618 (inactive)	-0.552 (inactive)	-0.687 (inactive)	0.335	0.694 (inactive)	0.92 (inactive)	0.986
